Test [1] in a line: APR_HepG2_P-H2AX_72hr: Apredica 72-hour HepG2 Assay for H2AX Phosphorylation (AID 2282916).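 Also: phospho-histone H2A.x immunostain intensity per cell marking DNA damage.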 Conditions: imaging, actives raise or lower the signal. An outline of the steps:
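HepG2 human liver cells were exposed for 72 hr to compounds at 0.39–200 uM (10 concentrations, duplicate per plate) in 0.5% v/v DMSO. Fixed, permeabilized cells were immunolabeled for phospho-histone H2A.x with Hoechst 33342 and imaged by HCS fluorescence; bidirectional fit versus DMSO.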

Test [2] can be described thus: APR_HepG2_MitoMembPot_72hr: Apredica 72-hour HepG2 Assay for Mitochondrial Membrane Potential (AID 2282917). Conditions: imaging, actives raise or lower the signal. In a few lines: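 Membrane potential read by MitoTracker Red CMXRos (250 nM, 30 min, pre-fixation) fluorescence imaging of HepG2 after 72 hr exposure. Ten concentrations, 0.39–200 uM, duplicate wells, 0.5% DMSO; fitted in both directions against DMSO baseline.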

Test [3] in a line: APR_HepG2_MicrotubuleCSK_72hr: Apredica 72-hour HepG2 Assay for Microtubule CSK Stabilty (AID 2282919). Conditions: HepG2 microtubule cytoskeleton, high-content imaging, actives raise or lower the signal. In a few lines:
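Read-out is tubulin fluorescence intensity from high-content imaging of HepG2 cells, with nuclei identified by Hoechst 33342. Treatment lasts 72 h at 0.39–200 uM, and curves are fitted bidirectionally against the DMSO negative control.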

Test [4] is described as follows: APR_HepG2_P-H2AX_24hr: Apredica 24-hour HepG2 Assay for H2AX Phosphorylation (AID 2282920). Conditions: high-content imaging, actives raise or lower the signal. An outline of the steps: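 HepG2, 24 hr, cpd 0.39–200 uM (10 conc, duplicate), DMSO 0.5% v/v final. Fix 3.7% formaldehyde, Triton X-100 permeabilize, anti-phospho-H2A.x 1:200 + Hoechst 2 ug/mL. Imaged, bidirectional fit vs DMSO.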

Test [5] in a line: APR_HepG2_StressKinase_72hr: Apredica 72-hour HepG2 Assay for Stress Kinase (AID 2282921). Conditions: HepG2 stress kinase (phospho-c-Jun) imaging, actives raise or lower the signal. An outline of the steps: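 Cells were exposed for 72 h to ten concentrations (0.39–200 uM, duplicate) at 0.5% v/v DMSO final, then fixed with 3.7% formaldehyde, permeabilized and immunostained for phospho-c-Jun (Cy3 secondary) with Hoechst nuclear counterstain.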

A short description of test [6]: APR_HepG2_StressKinase_24hr: Apredica 24-hour HepG2 Assay for Stress Kinase (AID 2282922). Particulars: HepG2 stress kinase (phospho-c-Jun) imaging, actives raise or lower the signal. An outline of the steps: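 HepG2, 24 hr dosing, 0.39–200 uM in duplicate, 0.5% DMSO; formaldehyde fix (3.7%), 0.5% Triton X-100; anti-phospho-c-Jun + Cy3 secondary, Hoechst counterstain; ArrayScan imaging; bidirectional curve fit vs DMSO baseline.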

Test [7] in a line: APR_HepG2_p53Act_72hr: Apredica 72-hour HepG2 Assay for p53 Activation (AID 2282923).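 Also: average cellular p53 protein immunofluorescence intensity in HepG2 cells.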 Conditions: high-content imaging, actives raise or lower the signal. An outline of the steps: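 Cells were dosed for 72 hr with compounds at 0.39–200 uM in duplicate (final DMSO 0.5% v/v), then fixed in 3.7% formaldehyde, permeabilized with Triton X-100 and immunostained for p53 (Cy5) with Hoechst 33342 nuclear counterstain.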

The nature of test [8]: APR_HepG2_MitoMass_72hr: Apredica 72-hour HepG2 Assay for Mitochondrial Mass (AID 2282924).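 Also: MitoTracker Red CMXRos stain intensity per cell imaged as mitochondrial mass.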 Particulars: high-content imaging, actives raise or lower the signal. An outline of the steps: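 HepG2, 72 hr cmpd, 10 conc 0.39–200 uM in dup, DMSO 0.5% v/v. MitoTracker Red CMXRos 250 nM 30 min pre-fix; formaldehyde 3.7% fix 30 min RT. HCS imaging, gain/loss fit vs DMSO.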
The nature of test [9]: APR_HepG2_NuclearSize_72hr: Apredica 72-hour HepG2 Assay for Nuclear Size (AID 2282925). Conditions: high-content imaging, actives raise or lower the signal. In a few lines:
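HepG2; cpd 0.39–200 uM, 10 conc, duplicate; 72 h; DMSO 0.5% v/v; fix 3.7% formaldehyde 30 min RT; Triton permeabilization; Hoechst 2 ug/mL; HCS imaging 20x; nuclear diameter; gain/loss fit vs DMSO.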

Test [10] is described as follows: ATG_CRE_CIS: Attagene CIS-FACTORIAL HepG2 Assay for human cAMP Responsive Element (CRE) binding protein 3 (AID 2282926). Conditions: HepG2 CRE cis-reporter, Attagene multiplexed mRNA; actives raise or lower the signal. An outline of the steps:
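Human liver HepG2, transient MRTU transfection, 24 h compound exposure. Total RNA → oligo(dT) RT → PCR → 6-FAM primer extension → HpaI cut → CE. Activity called both directions vs DMSO.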

The target in test [11] is CCAAT/enhancer-binding protein beta (Homo sapiens) (UniProt P17676). Briefly: ATG_C_EBP_CIS: Attagene CIS-FACTORIAL HepG2 Assay for human CCAAT/Enhancer Binding Protein (C/EBP) beta (AID 2282927). Particulars: HepG2 Attagene cis-factorial transcription factor reporter; actives raise or lower the signal. In a few lines:
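Changes in reporter mRNA, rather than exogenous chimeric receptor activity, reflect native C/EBP signalling in transfected HepG2 cells dosed for 24 h; transcripts are detected by RT-PCR and capillary electrophoresis.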

A short description of test [12]: ATG_CMV_CIS: Attagene CIS-FACTORIAL HepG2 Assay for human CMV (Internal Marker) (AID 2282928).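 Also: endpoint acts as a background internal control marker rather than a target.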 Particulars: HepG2 CMV promoter reporter, transcription factor profiling; actives raise or lower the signal. An outline of the steps:
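HepG2 cells transiently transfected with multiple cis-regulated reporter units; 24 h compound exposure. Reporter mRNA quantified by RT-PCR, 6-FAM primer-extension labeling, HpaI digestion and capillary electrophoresis; bidirectional fitting against DMSO baseline.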

A short description of test [13]: ATG_DR4_LXR_CIS: Attagene CIS-FACTORIAL HepG2 Assay for human Liver X Receptor (LXR), DR4 submotif (AID 2282929). Particulars: HepG2 Attagene DR4 cis-reporter, mRNA transcription; actives raise or lower the signal. In a few lines: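 Endogenous factor activity at a DR4 cis-element is read as reporter mRNA in transiently transfected HepG2 cells. Exposure lasts 24 h; transcripts are amplified, fluorescently labelled and sized by capillary electrophoresis, with DMSO as baseline.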

Test [14] deals with Aryl hydrocarbon receptor (Homo sapiens) (UniProt P35869). The test can be described thus: ATG_Ahr_CIS: Attagene CIS-FACTORIAL HepG2 Assay for human Aryl Hydrocarbon Receptor (Ahr) (AID 2282930). Particulars: HepG2 AhR cis-factorial reporter transcription; actives raise or lower the signal. In a few lines: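 HepG2, transient MRTU (cis) transfection, 24 h exposure. RNA → cDNA → PCR → 6-FAM primer extension → HpaI 2 h 37 C → CE. Fit: bidirectional, DMSO baseline.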

The nature of test [15]: ATG_AP_1_CIS: Attagene CIS-FACTORIAL HepG2 Assay for human Activator Protein 1 (AP-1) (AID 2282931). Conditions: HepG2 Attagene cis-factorial AP-1 reporter mRNA; actives raise or lower the signal. In a few lines: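 Fluorescence of labelled PCR fragments separated by capillary electrophoresis gives reporter mRNA levels. HepG2 with transfected cis-regulated reporter units, 24 h exposure; DMSO serves as baseline for bidirectional curve fits.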

Test [16] in a line: ATG_AP_2_CIS: Attagene CIS-FACTORIAL HepG2 Assay for human Activator Protein 2 (AP-2) (AID 2282932). Particulars: HepG2 AP-2 cis-reporter, Attagene transcription factor profiling; actives raise or lower the signal. In a few lines:
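Step one: transient transfection of HepG2 with reporter transcription units. Step two: 24 h chemical exposure. Step three: RNA extraction, RT-PCR, labelled fragment analysis by capillary electrophoresis; DMSO serves as baseline.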

For test [17], the target named is Retinoic acid receptor alpha (Homo sapiens) (UniProt P10276). The test can be described thus: ATG_DR5_RAR_CIS: Attagene CIS-FACTORIAL HepG2 Assay for human Retinoic Acid Receptor Alpha (RARE), DR5 submotif (AID 2282934).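 As to AC50: reporter responds to endogenous RAR alpha beta and gamma in HepG2 not RARA alone.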 Conditions: HepG2 Attagene cis-factorial RARE DR5 reporter, mRNA; actives raise or lower the signal. An outline of the steps: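 HepG2, transient cis-reporter transfection, 24 h exposure. mRNA readout: RT-PCR, FAM label, HpaI cut, capillary electrophoresis. DMSO baseline, gain/loss fitting.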

The nature of test [18]: APR_HepG2_MitoticArrest_72hr: Apredica 72-hour HepG2 Assay for Mitotic Arrest (AID 2282918). Particulars: high-content imaging, actives raise or lower the signal. An outline of the steps: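 Read-out is phospho-histone H3 immunofluorescence with Hoechst nuclear segmentation, imaged at 20x. Human HepG2 liver cells received ten concentrations (0.39–200 uM, final DMSO 0.5% v/v) for 72 hr before fixation. Gain or loss of signal was fitted relative to DMSO.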

The results in this text go back to PubChem BioAssay (EPA / NIEHS).

Where a structure was tested more than once in an assay, its records may differ in their call. Active and inactive are the calls of the source. The calls were made as follows: active = hit-call score of the fitted dose curve at least 0.9, where 1 is the maximum; inactive = score below 0.9.

Chain of Aryl hydrocarbon receptor (Homo sapiens) (P35869 whole entry, looked up): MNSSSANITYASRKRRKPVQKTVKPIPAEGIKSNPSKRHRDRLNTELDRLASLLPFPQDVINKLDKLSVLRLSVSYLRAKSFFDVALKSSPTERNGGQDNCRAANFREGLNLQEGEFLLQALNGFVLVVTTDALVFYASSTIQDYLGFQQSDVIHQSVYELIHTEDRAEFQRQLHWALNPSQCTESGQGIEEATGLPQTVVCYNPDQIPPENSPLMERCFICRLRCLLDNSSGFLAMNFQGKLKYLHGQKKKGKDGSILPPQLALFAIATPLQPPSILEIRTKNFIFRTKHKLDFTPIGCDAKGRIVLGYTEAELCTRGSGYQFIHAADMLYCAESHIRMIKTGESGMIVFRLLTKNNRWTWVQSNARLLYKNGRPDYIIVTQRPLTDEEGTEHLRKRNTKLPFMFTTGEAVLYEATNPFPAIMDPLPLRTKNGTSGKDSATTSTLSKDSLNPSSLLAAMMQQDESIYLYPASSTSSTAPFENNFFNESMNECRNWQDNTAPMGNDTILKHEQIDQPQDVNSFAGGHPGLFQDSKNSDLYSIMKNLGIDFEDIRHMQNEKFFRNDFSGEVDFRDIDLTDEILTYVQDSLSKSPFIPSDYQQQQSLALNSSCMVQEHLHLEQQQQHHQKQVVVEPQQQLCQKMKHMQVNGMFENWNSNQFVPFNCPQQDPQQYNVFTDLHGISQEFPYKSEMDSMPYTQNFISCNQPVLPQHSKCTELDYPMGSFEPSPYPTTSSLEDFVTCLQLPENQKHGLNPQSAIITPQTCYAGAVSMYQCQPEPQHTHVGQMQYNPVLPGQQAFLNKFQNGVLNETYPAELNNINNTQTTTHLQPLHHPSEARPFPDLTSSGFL
Chain of Retinoic acid receptor alpha (Homo sapiens) (P10276 whole entry, looked up): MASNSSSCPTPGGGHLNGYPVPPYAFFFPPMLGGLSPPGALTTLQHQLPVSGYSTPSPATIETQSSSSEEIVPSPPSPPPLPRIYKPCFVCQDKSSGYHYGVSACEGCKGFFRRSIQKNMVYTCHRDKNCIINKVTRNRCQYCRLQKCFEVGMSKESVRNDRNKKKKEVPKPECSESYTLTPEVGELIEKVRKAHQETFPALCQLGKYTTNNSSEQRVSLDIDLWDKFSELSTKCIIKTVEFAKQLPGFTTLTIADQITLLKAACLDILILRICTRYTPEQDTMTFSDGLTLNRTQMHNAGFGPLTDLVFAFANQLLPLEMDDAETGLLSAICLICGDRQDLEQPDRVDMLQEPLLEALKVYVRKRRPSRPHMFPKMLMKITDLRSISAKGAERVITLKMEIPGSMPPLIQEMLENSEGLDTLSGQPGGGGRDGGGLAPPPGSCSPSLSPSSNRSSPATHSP
Chain of CCAAT/enhancer-binding protein beta (Homo sapiens) (P17676 whole entry, looked up): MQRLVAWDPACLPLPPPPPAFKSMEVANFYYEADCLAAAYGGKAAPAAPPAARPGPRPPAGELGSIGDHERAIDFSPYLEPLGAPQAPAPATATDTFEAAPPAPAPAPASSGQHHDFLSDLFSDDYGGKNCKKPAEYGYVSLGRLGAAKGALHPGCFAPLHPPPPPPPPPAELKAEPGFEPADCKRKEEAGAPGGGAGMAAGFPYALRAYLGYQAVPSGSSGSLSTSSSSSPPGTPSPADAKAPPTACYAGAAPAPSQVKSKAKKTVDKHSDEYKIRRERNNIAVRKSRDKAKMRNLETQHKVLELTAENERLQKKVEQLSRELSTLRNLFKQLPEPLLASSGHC

In the case of `CCCCNC(=O)n1c(NC(=O)OC)nc2ccccc21`, the call in test [1], in test [2], in test [3], in [5], in test [7] and in test [9] was inactive. Moreover, the compound was classed as inactive in test [10], in test [11], in test [12], in [13], in [14] and in test [15]. The result in test [16] and in [17] was inactive. Moreover, the AC50 in test [4] was 23.6 µM (active); in test [6] it was 45.6 µM (active); in test [8], 13 µM (active).

Consider `CCNc1nc(Cl)nc(NCC)n1`, for which the result in test [1], in test [2], in test [3], in test [4], in test [5] and in [6] was inactive. For the same compound, the outcome in [7], in [8], in [9], in test [10], in test [11] and in test [12] was inactive. Further, the call in test [13], in [14], in test [15], in test [16] and in test [17] was inactive.

Consider `CCOP(=S)(OCC)SCn1c(=O)oc2cc(Cl)ccc21`, for which the compound was called inactive in test [1], in test [2], in [18], in [4], in test [6] and in test [7]. Besides, the compound was classed as inactive in test [9], in [14], in [15] and in [16]. For the same compound, the AC50 in test [3] was 99.8 µM (active); in [10], 9.92 µM (active); in [11], 12.9 µM (active); in test [12] it was 26.4 µM (active); in test [13], 80.8 µM (active); in test [17], 12.7 µM (active).

Take `CNC(=S)S`: the AC50 was 11.3 µM (active) in test [1]; 26.2 µM (active) in test [3]; 32.9 µM (active) in [4]; 50 µM (active) in [12]; 33.2 µM (active) in [14]; 50 µM (active) in test [15]. The result in test [2], in [6], in [7], in test [8], in [9] and in test [10] was inactive. The result in test [11], in test [12], in test [13], in [14], in test [15] and in test [16] was inactive.

As for `CCCC1COC(Cn2cncn2)(c2ccc(Cl)cc2Cl)O1` (stereo not given), the compound was classed as inactive in test [1], in test [2], in [18], in [4], in test [6] and in test [7]. The result in test [9], in test [10], in test [11], in [12], in [13] and in test [14] was inactive. Besides, the call in [15], in test [16] and in test [17] was inactive. Moreover, the AC50 is 77.7 µM (active) in [3]; 50 µM (active) in test [12]; 25 µM (active) in test [14]; 50 µM (active) in [15]; 6.97 µM (active) in test [17].

Take `CCc1nn(C)c(C(=O)NCc2ccc(C(C)(C)C)cc2)c1Cl`: the outcome in [1], in test [2], in test [18], in test [6], in test [7] and in test [8] was inactive. Moreover, the call in test [9], in test [13], in test [14] and in test [16] was inactive. Besides, the AC50 was 0.0488 µM (active) in [3]; 100 µM (active) in test [4]; 0.378 µM (active) in test [10]; 1.19 µM (active) in [11]; 0.171 µM (active) in [12]; 0.117 µM (active) in test [15]. Further, the AC50 in test [17] was 0.425 µM (active).

Consider `COC(=O)N(OC)c1ccccc1COc1ccn(-c2ccc(Cl)cc2)n1`, for which the AC50 in [1] was 25.5 µM (active); in [2], 3.69 µM (active); in [3], 3.29 µM (active); in test [10], 0.532 µM (active); in test [11] it was 0.401 µM (active); in test [12], 0.457 µM (active). Further, the AC50 in test [13] was 2.77 µM (active); in test [17], 0.64 µM (active). Moreover, the call in test [4], in [6], in test [7], in test [9], in test [14] and in [15] was inactive. Moreover, in test [16], the compound was classed as inactive.
